“And” between values parts separate entries of the source, which are not always exact repeats. Equal entries are not always repeated. Inconclusive results are not listed. Where a call stands in place of a potency, no number is given. Some structures have more than one record in an assay (separate samples or runs), and their calls can disagree. The source made the active and inactive calls. Unless noted, calls follow the shape of the dose curve; as a rule, active = well fitted curve in the direction sought with a large enough effect in the repeat runs; inconclusive = weak or mixed curves; inactive = no such curve, though single readings can be large; an effect the other way counts as inactive or inconclusive.
Experiments:
[1] = qHTS assay to test for compound auto fluorescence at 535 nm (green) in HEK293 cells (AID 720680)
[2] = qHTS assay to test for compound auto fluorescence at 460 nm (blue) in HEK293 cell free culture (AID 720681)
Method in brief: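 Test compounds were pinned into cell-free culture medium (DMEM with 10% FBS) and fluorescence was read directly at Ex/Em 405/460 nm. Signals were expressed as fluorescence equivalents of triamterene, with DMSO vehicle as control.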

[3] = qHTS assay to test for compound auto fluorescence at 535 nm (green) in HEK293 cell free culture (AID 720682)
Method in brief: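 Each library compound, or DMSO control, is added by pintool to medium alone, comprising DMEM and 10% FBS. Emission at 535 nm following 485 nm excitation is quantified against fluorescein.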

[4] = qHTS assay to test for compound auto fluorescence at 590 nm (red) in HEK293 cell free culture (AID 720683)
Method in brief: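 Tox21 10K library compounds were pinned into cell-free DMEM with 10% FBS and fluorescence was read at excitation 540 nm. Activity is expressed as Rose Bengal sodium equivalency.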

[5] = qHTS assay to test for compound auto fluorescence at 590 nm (red) in HepG2 cell free culture (AID 720684)
Method in brief: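 Ex 540 / Em 590 nm read of compound in cell-free MEM (10% FBS). Rose Bengal sodium reference.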

[6] = qHTS assay to test for compound auto fluorescence at 460 nm (blue) in HepG2 cell free culture (AID 720685)
Method in brief: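 Cell-free plates of MEM plus 10% FBS received 23 nL compound or DMSO vehicle; blue-channel (405/460 nm) intensity scored against triamterene as reference fluorophore.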

[7] = qHTS assay to test for compound auto fluorescence at 460 nm (blue) in HepG2 cells (AID 720687)
Method in brief: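 Cells (2,000/well in MEM with 10% FBS) attached overnight at 37 C, then were exposed to compound or DMSO for 1 hr at 37 C, 5% CO2. Fluorescence read at Ex/Em 405/460 nm, expressed as triamterene-equivalent signal.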

[8] = target: Glucocorticoid receptor (Homo sapiens) (UniProt P04150); experiment: qHTS assay to identify small molecule agonists of the glucocorticoid receptor (GR) signaling pathway (AID 720691; active = well fitted activation curve with a large enough effect in the signal ratio in the repeat runs, not every such curve was filed as active; the % refers to the signal ratio)
Glucocorticoid receptor (Homo sapiens), sequence (P04150 whole entry, looked up): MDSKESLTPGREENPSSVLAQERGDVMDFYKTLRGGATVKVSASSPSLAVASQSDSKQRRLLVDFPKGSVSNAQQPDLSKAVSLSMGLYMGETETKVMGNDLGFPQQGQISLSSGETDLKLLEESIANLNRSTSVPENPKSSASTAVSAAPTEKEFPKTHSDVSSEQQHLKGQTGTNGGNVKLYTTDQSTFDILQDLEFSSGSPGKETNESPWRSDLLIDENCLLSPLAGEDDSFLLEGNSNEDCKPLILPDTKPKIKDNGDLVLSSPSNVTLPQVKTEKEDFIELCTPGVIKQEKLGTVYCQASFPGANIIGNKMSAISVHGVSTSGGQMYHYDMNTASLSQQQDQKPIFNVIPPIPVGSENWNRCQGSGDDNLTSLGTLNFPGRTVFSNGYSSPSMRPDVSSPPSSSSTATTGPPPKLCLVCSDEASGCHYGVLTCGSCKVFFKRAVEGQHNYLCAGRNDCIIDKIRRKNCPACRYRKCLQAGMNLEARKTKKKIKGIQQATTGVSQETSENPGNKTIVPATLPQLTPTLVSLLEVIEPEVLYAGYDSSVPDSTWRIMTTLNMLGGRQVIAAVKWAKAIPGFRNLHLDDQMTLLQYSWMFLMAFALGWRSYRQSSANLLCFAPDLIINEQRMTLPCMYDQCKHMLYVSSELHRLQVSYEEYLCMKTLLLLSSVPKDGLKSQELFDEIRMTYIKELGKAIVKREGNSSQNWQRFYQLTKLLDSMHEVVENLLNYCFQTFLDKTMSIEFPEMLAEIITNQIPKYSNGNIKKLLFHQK
Method in brief: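 Compounds in DMSO, alongside positive controls, were added to GR-bla HeLa reporter cells and incubated 18 h at 37 C; GRE-driven beta-lactamase was detected by fluorescence after 2 h with FRET substrate at room temperature.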

[9] = target: Glucocorticoid receptor (Homo sapiens) (UniProt P04150); experiment: qHTS assay to identify small molecule antagonists of the glucocorticoid receptor (GR) signaling pathway (AID 720692; active = well fitted inhibition curve with a large enough effect in the signal ratio in the repeat runs, not every such curve was filed as active; the % refers to the signal ratio; also: potency is read from the fitted curve at half-maximal effect)
Method in brief: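 In a 1536-well cell format, compounds were added 4 h after seeding GR-bla HeLa cells, together with dexamethasone at 5 nM final; reporter activity was measured by FRET-substrate fluorescence following 18 h at 37 C.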

[10] = qHTS assay to identify small molecule antagonists of the glucocorticoid receptor (GR) signaling pathway - cell viability counter screen (AID 720693); also: nearly all actives have a fitted effect of over 55% in size; also: potency is read from the fitted curve at half-maximal effect
[11] = qHTS assay for identifying genotoxic compounds that show differential cytotoxicity against isogenic chicken DT40 cell lines with known DNA damage response pathways - wild type cell line (AID 743012); also: nearly all actives have a fitted effect of over 60% in size; also: potency is read from the fitted curve at half-maximal effect
Method in brief: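 Viability of DNA repair-proficient chicken DT40 cells was assessed by CellTiter-Glo luminescence following 40 h compound exposure at 37 C/5% CO2.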

[12] = qHTS assay for identifying genotoxic compounds that show differential cytotoxicity against isogenic chicken DT40 cell lines with known DNA damage response pathways - Rev3 mutant cell line (AID 743014); also: nearly all actives have a fitted effect of over 55% in size; also: potency is read from the fitted curve at half-maximal effect
[13] = qHTS assay for identifying genotoxic compounds that show differential cytotoxicity against isogenic chicken DT40 cell lines with known DNA damage response pathways - Rad54/Ku70 mutant cell line (AID 743015); also: nearly all actives have a fitted effect of over 60% in size; also: potency is read from the fitted curve at half-maximal effect
[14] = qHTS assay to identify small molecule antagonists of the androgen receptor (AR) signaling pathway - cell viability counter screen (AID 743033; also: nearly all actives have a fitted effect of over 45% in size; also: potency is read from the fitted curve at half-maximal effect)
[15] = qHTS assay to identify small molecule antagonists of the androgen receptor (AR) signaling pathway using the MDA cell line - cell viability counter screen (AID 743041; also: nearly all actives have a fitted effect of over 45% in size; also: potency is read from the fitted curve at half-maximal effect)
Method in brief: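 In this qHTS counter assay, fluorescence intensity after CellTiter-Fluor addition indicated viability of MDA-kb2 AR-luc cells given compounds and R1881 for 16 h at 37C.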

[16] = qHTS assay to test for compound auto fluorescence at 535 nm (green) in HepG2 cell free culture (AID 720686)

| Compound | outcome [1] | outcome [2] | outcome [3] | outcome [4] | outcome [5] | outcome [6] | outcome [7] | outcome [8] | Potency [9] | Potency [10] | Potency [11] | Potency [12] | Potency [13] | Potency [14] | Potency [15] | outcome [16] |
| --- | --- | --- | --- | --- | --- | --- | --- | --- | --- | --- | --- | --- | --- | --- | --- | --- |
| CC[N+]1(C)CCCC1 | inactive | inactive | inactive | inactive | inactive | inactive | inactive | inactive | inactive | inactive | inactive and 971 nM (active) | inactive and 612 nM (active) | inactive and 771 nM (active) | inactive | inactive |  |
| O=P1(N(CCCl)CCCl)NCCCO1 (stereo not given) | inactive | inactive | inactive | inactive | inactive | inactive | inactive | inactive | inactive | inactive | inactive | inactive | inactive | inactive | inactive | inactive |
| O=C(O)COc1ccc(Cl)cc1Cl | inactive | inactive | inactive | inactive | inactive | inactive | inactive | inactive | inactive | inactive | inactive | inactive | inactive | inactive | inactive |  |
| O=C(O)CCl | inactive | inactive | inactive | inactive | inactive | inactive | inactive | inactive | inactive | inactive | inactive | inactive | inactive | inactive | inactive |  |
| CCOP(=S)(OCC)Oc1ccc2c(C)c(Cl)c(=O)oc2c1 | inactive | inactive | inactive | inactive | inactive | inactive | inactive | inactive |  | inactive | inactive and 17.2 µM (active) | inactive and 19.3 µM (active) | inactive and 17.2 µM (active) | inactive | inactive |  |
| CCCCCCCCCCCCCC[P+](CCCCCC)(CCCCCC)CCCCCC | inactive | inactive | inactive | inactive | inactive | inactive | inactive | inactive |  | 12.4 µM (active) and 11.1 µM (active) | 13.7 µM (active) and 6.91 µM (active) | 7.73 µM (active) and 6.16 µM (active) and inactive | 6.14 µM (active) and 6.16 µM (active) and inactive | 982 nM (active) and 3.92 µM (active) and 346 nM (active) |  |  |
| O=C(O)c1ccccc1O |  |  | inactive |  |  |  |  |  |  | inactive | inactive | inactive | inactive | inactive | inactive |  |
| O=[N+]([O-])c1ccccc1O | inactive | inactive | inactive | inactive | inactive | inactive | inactive | inactive | inactive | inactive | inactive | inactive | inactive | inactive | inactive |  |
| CCCC[n+]1ccccc1 | inactive | inactive | inactive | inactive | inactive | inactive | inactive |  |  | inactive | inactive | inactive | inactive | inactive | inactive |  |
| Nc1ccc(-c2ccc(N)c(Cl)c2)cc1Cl | inactive | inactive | inactive | inactive | inactive | inactive | inactive |  | 19.6 µM (active) and 11.5 µM (active) and 19.5 µM (active) | inactive | 54.5 µM (active) | 48.8 µM (active) and 28.6 µM (active) and 54.5 µM (active) | 61.4 µM (active) and 50.8 µM (active) and 54.5 µM (active) | inactive | inactive |  |
| CCCCn1cc[n+](C)c1 | inactive | inactive | inactive | inactive | inactive | inactive | inactive |  |  | inactive | inactive | inactive | inactive | inactive | inactive |  |
| O=C(O)CC(O)(CC(=O)O)C(=O)O | inactive | inactive | inactive | inactive | inactive | inactive | inactive |  |  | inactive | inactive | inactive | inactive | inactive | inactive |  |
| CC[n+]1ccccc1 | inactive | inactive | inactive | inactive | inactive | inactive | inactive |  |  | inactive | inactive and 241 nM (active) | inactive and 171 nM (active) | inactive and 136 nM (active) | inactive and 21.7 µM (active) |  |  |
| COc1ccccc1N | inactive | inactive | inactive | inactive | inactive | inactive | inactive |  |  | inactive | inactive | inactive | inactive | inactive | inactive |  |
| C[C@]12CCC(=O)C=C1CC[C@@H]1[C@@H]2CC[C@]2(C)C(=O)CC[C@@H]12 | inactive | inactive | inactive | inactive | inactive | inactive | inactive |  |  | inactive | 23.7 µM (active) and 27.3 µM (active) | 29.8 µM (active) and 47.7 µM (active) and 54.5 µM (active) | 26.6 µM (active) and 42.5 µM (active) and 27.3 µM (active) | inactive | inactive |  |
| CC(=O)O | inactive | inactive | inactive | inactive | inactive | inactive | inactive |  |  | inactive | inactive | inactive | inactive | inactive | inactive |  |
| CCCCCCCCn1cc[n+](C)c1 | inactive | inactive | inactive | inactive | inactive | inactive | inactive |  |  | inactive |  |  | 607 nM (active) [middle of 4 runs] | 15.4 µM (active) and 11.1 µM (active) | 2.71 µM (active) and 1.53 µM (active) and 1.55 µM (active) |  |

— PubChem BioAssay (Tox21)
